Bioassay records (PubChem)
ELG1 repair inh: blocks ELG1-dependent DNA repair in HEK293T cells; HEK293T ELG1-luciferase reporter, luminescence, 16 h; DNA damage induced by 5-fluorouridine; Potency, µM (highest dose often 46.1 µM), for inactives: at the highest dose activity change, negative = inhibition, most hits filed as inhibitors; hit rate 2.3% among 330,000; AID 504467; note: % is set by controls: 0 for no effect and ±100 for the full control effect; nearly all actives have a fitted effect of over 55% in size
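Luminescence from the luciferase reporter, measured 30 min after ONE-Glo reagent at room temperature, was the read-out. Beforehand, 2,000 cells per well were exposed for 16 hr at 37 °C to 5-fluorouridine together with compound or vehicle.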
KB-3-1 tox: KB-3-1 parental cell cytotoxicity; KB-3-1 viability, CellTiter-Glo ATP luminescence, 72 h; Potency, µM (titrated, usually from 46.1 µM), most hits filed as cytotoxic; hit rate 1.4% among 400,000; note: % is set by controls: 0 for no effect and ±100 for the full control effect; nearly all actives have a fitted effect of over 60% in size
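KB-3-1 cells, DMEM (no phenol red) + 10% FBS; compound by pin transfer, 72 h, 37 °C. Readout: CellTiter-Glo luminescence after 10 min. Data normalized, curve-fitted.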
SW480 rerep: induces DNA re-replication in SW480 colon adenocarcinoma cells; SW480 DNA re-replication, Hoechst DNA content imaging, 48 h; Potency, µM (doses to about 46.1 µM), inactives show at the highest dose re-replication activation, most hits filed as activators; hit rate 1.8% among 340,000; note: % of control where 0% means no effect; nearly all actives have a fitted effect of over 55% in size
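First, 250 cells per well were seeded. Next, compound or vehicle (23 nL) was pinned in, plates sat 48 hr at 37 C. Finally Hoechst was added for 40 min before fluorescence scanning.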
MCF10A rereplic: inducers of DNA re-replication in MCF 10A breast cells; MCF 10A DNA re-replication, Hoechst nuclear intensity, 48 h; Potency, µM (highest dose often 46.1 µM), inactives show at the top dose activity, positive = re-replication, most hits filed as activators; hit rate 2.9% among 350,000; note: % of control where 0% means no effect; nearly all actives have a fitted effect of over 50% in size
KB-V1 cytotox: KB-V1 MDR subline cytotoxicity. KB-V1 MDR cells viability, CellTiter-Glo, 72 h. Potency, µM (top dose mostly 46.1 µM), most hits filed as cytotoxic. hit rate 3.4% among 400,000. AID 1347076; note: % is set by controls: 0 for no effect and ±100 for the full control effect; nearly all actives have a fitted effect of over 60% in size
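Cells of the MDR subline KB-V1 are plated, dosed with compound at multiple concentrations, and incubated 72 h at 37 degrees C; CellTiter-Glo is then added and luminescence read after 10 min.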
* marks the source's active call; other numbers are inactive results; ! = not active in a repeat. An excerpt weighted towards active compounds, which were near 8.1% of everything screened. Calls come from the whole dose curve; as a rule, active = well fitted curve in the direction sought with a large enough effect; inconclusive = small, poorly fitted or top-dose-only effect, or another doubt; inactive = no such curve, though single readings can be large; an effect the other way counts as inactive or inconclusive. Potency is the fitted concentration of half-maximal effect.

How did Cn1c(Cc2ccccc2)nnc1SCC(=O)N1CCN(c2ccccc2)CC1 do in these assays?
ELG1 repair inh: inconclusive; KB-3-1 tox: inconclusive; SW480 rerep: 11%; MCF10A rereplic: inconclusive; KB-V1 cytotox: inactive

How did Cc1c(C)c2cc(Cl)c(OCC(=O)N3CCN(c4ccc(F)cc4)CC3)cc2oc1=O do in these assays?
ELG1 repair inh: 0%; KB-3-1 tox: inactive; SW480 rerep: -35%; MCF10A rereplic: 1%; KB-V1 cytotox: inactive

How did CCOC(=O)c1c(-c2ccccc2)c(C(C)=O)c(=O)n(C)c1C do in these assays?
ELG1 repair inh: 7%; KB-3-1 tox: inactive; SW480 rerep: -6%; MCF10A rereplic: 0%; KB-V1 cytotox: inactive

How did O=C(NN1CCOCC1)c1cccc2ccccc12 do in these assays?
ELG1 repair inh: 11%; KB-3-1 tox: inactive; SW480 rerep: 0%; MCF10A rereplic: -2%; KB-V1 cytotox: inconclusive

Results for Nc1ccc2nc(-c3ccc(Cl)cc3)[nH]c2c1 ?
ELG1 repair inh: inconclusive; KB-3-1 tox: 18µM*; SW480 rerep: 2%; MCF10A rereplic: inconclusive; KB-V1 cytotox: inactive

What do the screens show for `C[C@H](O)Cc1cc2ccccc2c(=O)o1`?
ELG1 repair inh: 0%; KB-3-1 tox: inactive; SW480 rerep: 1%; MCF10A rereplic: 2.9µM*; KB-V1 cytotox: inactive

Results for CCOC(=O)N1CCN(C(=O)c2ccc(Cn3c(=S)[nH]c4cc(OCC)c(OCC)cc4c3=O)cc2)CC1 ?
ELG1 repair inh: inconclusive; KB-3-1 tox: inactive; SW480 rerep: -2%; MCF10A rereplic: -1%; KB-V1 cytotox: inactive

Results for COC(=O)c1sccc1NC(=O)c1cc2c(s1)CCCC2 ?
ELG1 repair inh: inconclusive; KB-3-1 tox: inactive; SW480 rerep: 19%; MCF10A rereplic: inconclusive; KB-V1 cytotox: 15µM*

How did COC(=O)c1ccc(-c2ccc(F)cc2)nc1C do in these assays?
ELG1 repair inh: inconclusive; KB-3-1 tox: inactive; SW480 rerep: 29µM*; MCF10A rereplic: -6%; KB-V1 cytotox: inactive

What do the screens show for `CC(C)CNC(=S)NNC(=O)c1csc2c1CCCC2`?
ELG1 repair inh: -16%; KB-3-1 tox: inactive; SW480 rerep: 0%; MCF10A rereplic: -6%; KB-V1 cytotox: inactive

What do the screens show for `CC(Oc1ccc(F)cc1)C(=O)Nc1sc2c(c1C(=O)NCc1cccnc1)CCCC2` (stereo unspecified)?
ELG1 repair inh: inconclusive; KB-3-1 tox: inconclusive; SW480 rerep: 16%; MCF10A rereplic: 29%; KB-V1 cytotox: inactive

What do the screens show for `O=C(Nc1cccc(S(=O)(=O)N2CCCC2)c1)c1ccc2c(=O)n3c(nc2c1)CCCCC3`?
ELG1 repair inh: 5.8µM*; KB-3-1 tox: inconclusive; SW480 rerep: 0%; MCF10A rereplic: 17%; KB-V1 cytotox: inconclusive

What do the screens show for `C=C1C2=C(C(=O)N1OC)[C@@H](O)[C@@](C)(O)[C@@H](CCCCC)O2`?
KB-3-1 tox: 18µM*; KB-V1 cytotox: inactive

How did O=C(NC1CCCC1)C1C(c2ccc(C(F)(F)F)cc2)=Nc2ccccc2N1C(=O)c1cc2ccccc2[nH]1 (stereo unspecified) do in these assays?
KB-3-1 tox: inconclusive; KB-V1 cytotox: 13µM*

How did CC(=O)OCC(=O)[C@@]12OC3(CCCC3)O[C@@H]1C[C@H]1[C@@H]3CCC4=CC(=O)C=C[C@]4(C)[C@@]3(F)[C@@H](O)C[C@@]12C do in these assays?
ELG1 repair inh: -1%; KB-3-1 tox: inactive; SW480 rerep: 0.26µM*!; MCF10A rereplic: inconclusive; KB-V1 cytotox: inactive

How did Cc1ccc(NC(=O)C2CCCN(S(=O)(=O)c3cn(C(C)C)cn3)C2)c(C)c1 (stereo unspecified) do in these assays?
KB-3-1 tox: inactive; KB-V1 cytotox: inactive

Results for COc1ccc(CN(C)C(=O)c2ccccc2OCc2c(C)noc2C)cc1OC ?
ELG1 repair inh: 0%; KB-3-1 tox: inactive; SW480 rerep: -28%; MCF10A rereplic: 0%; KB-V1 cytotox: inactive

Results for COC(=O)COc1cccc2c(=O)n(CC(=O)NCc3ccc(F)cc3)ccc12 ?
ELG1 repair inh: inconclusive; KB-3-1 tox: 1.5µM*; SW480 rerep: 5.8µM*; MCF10A rereplic: 10µM*; KB-V1 cytotox: inconclusive

Results for COc1cc(Cl)c(NC2=CC(=O)C(=O)c3ccccc32)c(OC)c1 ?
ELG1 repair inh: -10%; KB-3-1 tox: 9.2µM*; SW480 rerep: 8.2µM*; MCF10A rereplic: 3.3µM*; KB-V1 cytotox: 8.2µM*

Results for Cc1ccc(S(=O)(=O)N(CC(=O)NC2CCCCCC2)c2ccccc2F)cc1 ?
ELG1 repair inh: 5%; KB-3-1 tox: inactive; SW480 rerep: -7%; MCF10A rereplic: 12%; KB-V1 cytotox: inactive

Results for COc1cc(-c2cc(NC(C)=O)c3ncc(-c4ccc(C(C)=O)cc4)n3c2)cc(OC)c1OC ?
KB-3-1 tox: inconclusive; KB-V1 cytotox: 23µM*

How did O=C(CCS(=O)(=O)c1ccc(Cl)cc1)Nc1cccc(S(=O)(=O)N2CCCCCC2)c1 do in these assays?
KB-3-1 tox: inactive; SW480 rerep: -8%; MCF10A rereplic: 13%; KB-V1 cytotox: 21µM*

What do the screens show for `COC1CCN(C(=O)c2ccc3oc(Cc4ccc(Cl)cc4)nc3c2)CC1`?
ELG1 repair inh: -2%; KB-3-1 tox: inactive; SW480 rerep: -10%; MCF10A rereplic: 3%; KB-V1 cytotox: inactive

What do the screens show for `CCOc1ccc(N2CC(c3nc4ccccc4n3CCOc3ccccc3)CC2=O)cc1` (stereo unspecified)?
KB-3-1 tox: inactive; KB-V1 cytotox: inactive

What do the screens show for `CC(=O)Nc1ccc(C=NNc2ccc([N+](=O)[O-])cc2S(=O)(=O)Nc2ccccc2C(=O)O)cc1`?
ELG1 repair inh: inconclusive; KB-3-1 tox: inactive; SW480 rerep: 148%; MCF10A rereplic: 21µM*; KB-V1 cytotox: inactive

Results for Cc1ccc(NC(=O)CSc2nc3ccccc3c(=O)n2CCC(=O)NC2CCCCC2)cc1C ?
KB-3-1 tox: inactive; KB-V1 cytotox: inactive

Results for O=C(N/N=C/c1ccc(Cl)c([N+](=O)[O-])c1)c1cc(-c2ccccc2)nc2ccccc12 ?
ELG1 repair inh: inconclusive; KB-3-1 tox: inactive; SW480 rerep: -10%; MCF10A rereplic: 12µM*; KB-V1 cytotox: inactive

What do the screens show for `Cc1n[nH]c(=O)c2c(NC(=O)COC(=O)c3cc(F)cc(F)c3)oc(C)c12`?
ELG1 repair inh: 15%; KB-3-1 tox: inactive; SW480 rerep: inconclusive; MCF10A rereplic: 1%; KB-V1 cytotox: inactive

How did CC1=C(c2ccc(F)cc2)[N+](=O)C(C)(C)N1[O-] do in these assays?
ELG1 repair inh: 12%; KB-3-1 tox: inactive; SW480 rerep: -1%; MCF10A rereplic: 2%; KB-V1 cytotox: inactive

Results for Cc1cccn2c(=O)c3cc(C(=O)NCc4ccco4)c(=N)n(C4CCCCC4)c3nc12 ?
ELG1 repair inh: inconclusive; KB-3-1 tox: inactive; SW480 rerep: 16µM*; MCF10A rereplic: 23µM*; KB-V1 cytotox: inconclusive

How did CCOC(=O)/C=c1/s/c(=C/c2ccc3cc(OC)ccc3c2)c(=O)n1CC(=O)NCc1ccc2c(c1)OCO2 do in these assays?
KB-3-1 tox: inconclusive; SW480 rerep: inconclusive; MCF10A rereplic: 1.5µM*; KB-V1 cytotox: inactive
